Where “and” joins values, the source holds several entries; their conditions need not be identical. Identical values can stand only once. Among all 5,500 compounds or so, about 2,000 (36%) were called active. Not shown: some 18% with an inconclusive outcome. Cut-off read from the data, not from the text of the source: active = normalized growth mostly below about 0.91 (no sharp cut-off); inconclusive = no clear call, values can overlap the other calls; inactive = mostly above about 0.92. This is one part of the list.
Assay: chemical genetic growth profiling, strain panel (AID 1159580);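 note: tested at 20 µM; growth read once vehicle control cultures reached saturation at 30 °C; 1 = growth at the plate median or of vehicle wells; lower values mean less growth of the strain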
Details: S. cerevisiae deletion strains, growth OD

Measured: normalized growth

CC[C@H]1CN2CCc3cc(OC)c(OC)cc3C2C[C@@H]1CC1NCCc2cc(OC)c(OC)cc21 (some centres undefined)
inactive: locus YAL021C, strain ccr4, stronger effect = lower value 0.988 | locus YAL026C, strain drs2, stronger effect = lower value 0.989 | locus YAL030W, strain snc1, stronger effect = lower value 0.983 | locus YBL061C, strain skt5, stronger effect = lower value 1 | locus YBR009C, strain hhf1, stronger effect = lower value 0.971 | locus YBR021W, strain FUR4, stronger effect = lower value 1.02 | locus YBR023C, strain chs3, stronger effect = lower value 0.987 | locus YBR171W, strain sec66, stronger effect = lower value 0.996 | locus YBR229C, strain ROT2, stronger effect = lower value 0.997 | locus YBR231C, strain swc5, stronger effect = lower value 0.993 | locus YBR279W, strain paf1, stronger effect = lower value 0.979 | locus YCL011C, strain gbp2, stronger effect = lower value 0.983 | locus YCL016C, strain dcc1, stronger effect = lower value 0.996 | locus YCL029C, strain bik1, stronger effect = lower value 0.989 | locus YCL069W, strain vba3, stronger effect = lower value 0.98 | locus YCR088W, strain abp1, stronger effect = lower value 0.995 | locus YDL005C, strain med2, stronger effect = lower value 0.988 | locus YDL035C, strain GPR1, stronger effect = lower value 1.01 | locus YDL040C, strain nat1, stronger effect = lower value 0.965 | locus YDL074C, strain BRE1, stronger effect = lower value 1 | locus YDL101C, strain DUN1, stronger effect = lower value 1.01 | locus YDL134C, strain PPH21, stronger effect = lower value 1 | locus YDL185W, strain tfp1, stronger effect = lower value 1 | locus YDL192W, strain arf1, stronger effect = lower value 0.987 | locus YDR001C, strain nth1, stronger effect = lower value 0.982 | locus YDR069C, strain doa4, stronger effect = lower value 0.946 | locus YDR101C, strain arx1, stronger effect = lower value 0.988 | locus YDR137W, strain rgp1, stronger effect = lower value 0.961 | locus YDR150W, strain NUM1, stronger effect = lower value 1.02 | locus YDR159W, strain sac3, stronger effect = lower value 0.899 | locus YDR162C, strain NBP2, stronger effect = lower value 1.03 | locus YDR195W, strain ref2 0.914 | locus YDR297W, strain sur2, stronger effect = lower value 0.979 | locus YDR318W, strain mcm21, stronger effect = lower value 1.01 | locus YDR334W, strain swr1, stronger effect = lower value 0.929 | locus YDR335W, strain msn5, stronger effect = lower value 0.974 | locus YDR388W, stronger effect = lower value 0.994 | locus YDR392W, strain spt3, stronger effect = lower value 0.917 | locus YDR502C, strain sam2, stronger effect = lower value 0.971 | locus YEL003W, strain gim4, stronger effect = lower value 0.979 | locus YEL037C, strain rad23, stronger effect = lower value 0.968 | locus YEL061C, strain CIN8 (second series), stronger effect = lower value 0.978 | locus YEL061C, strain CIN8, stronger effect = lower value 1.01 | locus YER015W, strain faa2, stronger effect = lower value 0.979 | locus YER016W, strain bim1, stronger effect = lower value 1.04 | locus YER110C, stronger effect = lower value 0.996 | locus YER111C, strain swi4, stronger effect = lower value 0.973 | locus YER155C, strain BEM2 (second series), stronger effect = lower value 0.962 | locus YER155C, strain BEM2, stronger effect = lower value 1.01 | locus YER167W, strain BCK2, stronger effect = lower value 1.01 | locus YFR010W, strain ubp6, stronger effect = lower value 0.956 | locus YGL078C, strain dbp3, stronger effect = lower value 0.986 | locus YGL086W, strain mad1, stronger effect = lower value 0.968 | locus YGL167C, strain pmr1, stronger effect = lower value 0.96 | locus YGL173C, strain kem1, stronger effect = lower value 0.962 | locus YGL227W, strain vid30, stronger effect = lower value 0.983 | locus YGL240W, strain doc1, stronger effect = lower value 0.945 | locus YGL248W, strain PDE1, stronger effect = lower value 1.02 | locus YGL253W, strain hxk2, stronger effect = lower value 0.95 | locus YGR078C, strain PAC10, stronger effect = lower value 1.02 | locus YGR135W, strain pre9, stronger effect = lower value 1.01 | locus YGR252W, strain gcn5, stronger effect = lower value 1 | locus YHR013C, strain ard1, stronger effect = lower value 0.941 | locus YHR027C, strain rpn1, stronger effect = lower value 0.985 | locus YHR030C, strain SLT2, stronger effect = lower value 1.01 and 1.04 | locus YHR079C, strain IRE1 (second series), stronger effect = lower value 1 | locus YHR079C, strain IRE1, stronger effect = lower value 1.12 | locus YHR094C, strain hxt1, stronger effect = lower value 0.997 | locus YHR129C, strain ARP1, stronger effect = lower value 1.01 | locus YHR142W, strain chs7, stronger effect = lower value 0.972 | locus YHR200W, strain rpn10, stronger effect = lower value 1.01 | locus YIL066C, strain RNR3, stronger effect = lower value 0.993 | locus YIL073C, strain SPO22, stronger effect = lower value 1.02 | locus YIL125W, strain kgd1, stronger effect = lower value 0.995 | locus YIR030C, strain dcg1, stronger effect = lower value 0.994 | locus YJL092W, strain hpr5, stronger effect = lower value 0.987 | locus YJL095W, strain BCK1 (second series), stronger effect = lower value 0.977 | locus YJL095W, strain BCK1, stronger effect = lower value 1.04 and 1.05 | locus YJL115W, strain asf1, stronger effect = lower value 0.962 | locus YJL129C, strain trk1, stronger effect = lower value 0.983 | locus YJL134W, strain LCB3, stronger effect = lower value 1.01 | locus YJL154C, strain vps35, stronger effect = lower value 0.979 | locus YJL164C, strain tpk1, stronger effect = lower value 0.978 | locus YJL166W, strain qcr8, stronger effect = lower value 0.962 | locus YJL168C, strain set2, stronger effect = lower value 1 | locus YJL187C, strain SWE1 (second series), stronger effect = lower value 1.02 | locus YJL187C, strain SWE1, stronger effect = lower value 0.979 | locus YJR043C, strain POL32, stronger effect = lower value 1.02 | locus YJR066W, strain TOR1, stronger effect = lower value 0.996 | locus YKL068W, stronger effect = lower value 1.01 | locus YKL085W, strain MDH1 (second series), stronger effect = lower value 1.02 | locus YKL085W, strain MDH1, stronger effect = lower value 1.02 | locus YKL160W, strain elf1, stronger effect = lower value 1.01 | locus YKR001C, strain vps1, stronger effect = lower value 1 | locus YKR026C, strain gcn3, stronger effect = lower value 0.986 | locus YKR091W, strain srl3, stronger effect = lower value 0.987 | locus YLL001W, strain dnm1, stronger effect = lower value 0.985 | locus YLL026W, stronger effect = lower value 0.992 | locus YLL041C, strain sdh2, stronger effect = lower value 0.989 | locus YLR027C, strain aat2, stronger effect = lower value 0.989 | locus YLR039C, strain RIC1, stronger effect = lower value 1.01 | locus YLR058C, strain SHM2, stronger effect = lower value 1.01 | locus YLR102C, strain apc9, stronger effect = lower value 0.999 | locus YLR113W, strain HOG1, stronger effect = lower value 1.06 | locus YLR221C, strain rsa3, stronger effect = lower value 0.984 | locus YLR258W, strain gsy2, stronger effect = lower value 0.985 | locus YLR262C, strain YPT6 (second series), stronger effect = lower value 0.978 | locus YLR262C, strain YPT6, stronger effect = lower value 1.06 | locus YLR268W, strain sec22, stronger effect = lower value 0.98 | locus YLR320W, strain mms22, stronger effect = lower value 0.948 | locus YLR330W, strain CHS5, stronger effect = lower value 1.01 | locus YLR342W, strain FKS1 (second series), stronger effect = lower value 0.987 | locus YLR342W, strain FKS1, stronger effect = lower value 1 | locus YLR357W, strain rsc2, stronger effect = lower value 0.967 | locus YLR370C, strain arc18, stronger effect = lower value 0.98 | locus YLR371W, strain rom2, stronger effect = lower value 0.994 | locus YLR384C, strain iki3, stronger effect = lower value 0.972 | locus YLR418C, strain cdc73, stronger effect = lower value 0.997 | locus YML016C, strain PPZ1, stronger effect = lower value 1.01 | locus YML032C, strain rad52, stronger effect = lower value 1.01 | locus YML120C, strain ndi1, stronger effect = lower value 0.977 | locus YML124C, strain tub3, stronger effect = lower value 0.994 | locus YMR058W, strain fet3, stronger effect = lower value 0.986 | locus YMR078C, strain ctf18, stronger effect = lower value 0.996 | locus YMR125W, strain sto1, stronger effect = lower value 0.975 | locus YMR129W, stronger effect = lower value 0.97 | locus YMR205C, strain PFK2, stronger effect = lower value 0.935 | locus YMR223W, strain ubp8, stronger effect = lower value 1.02 | locus YMR231W, strain pep5, stronger effect = lower value 0.979 | locus YMR263W, strain SAP30, stronger effect = lower value 1.02 | locus YMR307W, strain GAS1, stronger effect = lower value 1.08 | locus YNL067W, strain RPL9B, stronger effect = lower value 1.01 | locus YNL071W, strain lat1, stronger effect = lower value 0.956 | locus YNL128W, strain TEP1, stronger effect = lower value 1.01 | locus YNL183C, strain NPR1, stronger effect = lower value 1 | locus YNL209W, strain ssb2, stronger effect = lower value 0.99 | locus YNL233W, strain BNI4, stronger effect = lower value 1.01 | locus YNL248C, strain rpa49, stronger effect = lower value 0.961 | locus YNL250W, strain rad50, stronger effect = lower value 1.01 | locus YNL271C, strain bni1, stronger effect = lower value 0.998 | locus YNL298W, strain CLA4, stronger effect = lower value 1 | locus YNL307C, strain MCK1, stronger effect = lower value 0.997 | locus YNL322C, strain KRE1 (second series), stronger effect = lower value 0.983 | locus YNR049C, strain mso1, stronger effect = lower value 0.967 | locus YNR052C, strain pop2, stronger effect = lower value 1 | locus YOL006C, strain TOP1, stronger effect = lower value 1.03 | locus YOL012C, strain htz1 1.06 | locus YOL147C, strain pex11, stronger effect = lower value 0.994 | locus YOR001W, strain rrp6, stronger effect = lower value 0.98 | locus YOR061W, strain CKA2, stronger effect = lower value 1.02 | locus YOR069W, strain VPS5, stronger effect = lower value 1.01 | locus YOR070C, strain gyp1, stronger effect = lower value 1 | locus YOR080W, strain dia2, stronger effect = lower value 0.926 | locus YOR083W, strain WHI5, stronger effect = lower value 0.987 | locus YOR106W, strain vam3, stronger effect = lower value 1.01 | locus YOR136W, strain idh2, stronger effect = lower value 0.988 | locus YOR144C, strain elg1, stronger effect = lower value 1 | locus YOR184W, strain ser1, stronger effect = lower value 0.987 | locus YOR231W, strain MKK1, stronger effect = lower value 1.05 | locus YOR265W, strain rbl2, stronger effect = lower value 0.993 | locus YOR270C, strain vph1, stronger effect = lower value 0.958 | locus YOR290C, strain snf2, stronger effect = lower value 0.995 | locus YOR316C, strain cot1, stronger effect = lower value 0.992 | locus YPL051W, strain arl3, stronger effect = lower value 1.01 | locus YPL078C, strain atp4, stronger effect = lower value 1 | locus YPL106C, strain sse1, stronger effect = lower value 0.943 | locus YPL240C, strain hsp82, stronger effect = lower value 0.991 | locus YPL241C, strain CIN2, stronger effect = lower value 1.01 | locus YPL256C, strain CLN2, stronger effect = lower value 1.07 | locus YPR119W, strain clb2, stronger effect = lower value 1 | locus YPR141C, strain kar3, stronger effect = lower value 1 | locus YPR163C, strain tif3, stronger effect = lower value 0.985 | locus YPR167C, strain met16, stronger effect = lower value 1 | strain wtn01, stronger effect = lower value 0.96
